Source: PubChem BioAssay (Broad Institute)
aSyn UTR act: Activators working through SNCA 5'UTR binding (MLPCN); alpha-synuclein 5'UTR reporter, activators screen; activity score, % (tested at 7.5 µM), hits read low; 7.1% of 300,000 active; in the data active = activity score below about -60%
An asterisk follows results filed as active. The list is a sample of the results.

Screening CC(C)(C)c1cc(CCC(=O)NNC(=S)NC(=O)c2ccccc2)cc(C(C)(C)C)c1O returned aSyn UTR act 65.8.
O=C(CCC(=O)Nc1ccccc1)N/N=C/c1ccc2c(c1)OCO2 was read as aSyn UTR act -62.9*.
Screening O=C(/C=C/c1ccco1)Nc1cccc2cccnc12 returned aSyn UTR act -167.8*.
COc1ccc(COc2cccnc2N)cc1 was read as aSyn UTR act -90.5*.
For CN(c1ccccc1)S(=O)(=O)c1cccc(NC(=O)c2cc3ccccc3oc2=O)c1 the results were aSyn UTR act -106.0*.
Cc1ccc(NC(=O)c2ccc(NCCN)c([N+](=O)[O-])c2)cc1 was read as aSyn UTR act -98.8*.
O=C(CCS(=O)(=O)c1cccs1)NC1CCCCCC1 was read as aSyn UTR act -138.6*.
Screening Cc1cccn2cc(CSc3ccccc3N)nc12 returned aSyn UTR act -117.2*.
Screening O=C1C2C3C=CC(C3)C2C(=O)N1/N=C/c1ccc(-c2ccccc2[N+](=O)[O-])o1 (stereo not drawn) returned aSyn UTR act -76.6*.
`COc1ccc(NC(=S)Nn2cnnc2)cc1OC` gave aSyn UTR act -95.3*.
For COC(=O)c1ccc2nc(-c3ccc4c(c3)OCO4)cn2c1 the results were aSyn UTR act 95.2.
Cc1ccc2cc(C3C(C#N)=C(N)Oc4c3ccc3cccnc43)c(=O)[nH]c2c1 (stereo not drawn) was read as aSyn UTR act 61.0.
`Oc1ccccc1/C=N/N1CCCCC1` gave aSyn UTR act -76.9*.
O=C(CN1CCOCC1)Nc1nc2ccc([N+](=O)[O-])cc2s1 was read as aSyn UTR act -62.3*.
For Cn1cnnc1SCC(=O)Nc1ccc2nc(SCc3ccccc3Cl)sc2c1 the results were aSyn UTR act -101.2*.
Screening Cc1ccc(OCc2cc(C(=O)N(C)CCc3ccccn3)no2)cc1C returned aSyn UTR act -73.2*.
For COc1ccccc1Nc1nc2ccccc2n1C the results were aSyn UTR act -121.7*.
`O=C(NCc1ccco1)c1ccc(COc2cc(Cl)ccc2Cl)cc1` gave aSyn UTR act -94.9*.
CC1SCC(NC(=O)c2ccc(Cl)cc2)CS1 (stereo not drawn) was read as aSyn UTR act -110.9*.
Cn1c(=NC(=O)c2cccc([N+](=O)[O-])c2)sc2ccccc21 was read as aSyn UTR act -139.5*.
COc1cc(C2CC(=O)Nc3n[nH]c(-c4ccccc4)c32)cc(OC)c1OC (stereo not drawn) was read as aSyn UTR act -120.0*.
CCOc1ccc2oc(C(=O)Nc3ccc(N4CCOCC4)cc3)c(C)c2c1 was read as aSyn UTR act -68.5*.
O=c1[nH]c(N/N=C/c2ccc(O)cc2)nc2ccccc12 was read as aSyn UTR act -157.8*.
For Cc1nc(SCC(=O)Nc2ccc3c(c2)OCO3)c(C#N)c2c1CCCC2 the results were aSyn UTR act -139.6*.
`O=[N+]([O-])c1ccc(COc2ccccc2/C=N/O)cc1` gave aSyn UTR act -132.3*.
`CCc1cc2c(=O)n(-c3ccc(C)cc3)cnc2s1` gave aSyn UTR act -148.5*.
Screening CN1CCN(c2ccc(NC(=O)c3cccs3)cc2)CC1 returned aSyn UTR act -87.6*.
Screening Cc1ccc(SCc2nc3ccccc3[nH]2)cc1 returned aSyn UTR act -128.0*.
For COC(=O)c1ccc(NC(=O)Cc2ccccc2)cc1 the results were aSyn UTR act -122.8*.
Screening COc1cc(/C=C/C(=O)c2ccc(Cl)s2)cc(OC)c1O returned aSyn UTR act -164.1*.
c1ccc(C2=NN(c3ccccc3)CC2)cc1 was read as aSyn UTR act -157.1*.
Screening C/C(CC(=O)NC1CCCCC1)=N\NC(=O)c1ccccn1 returned aSyn UTR act -132.3*.
For S=C(NCc1ccccn1)Nc1cccc(Cl)c1 the results were aSyn UTR act -72.6*.
`O=c1cc(COc2ccccc2[N+](=O)[O-])nc2sccn12` gave aSyn UTR act -83.1*.
`COc1ccccc1C(=O)Nc1nc2ccccc2[nH]1` gave aSyn UTR act 100.2.
Screening CC(=O)Nc1cccc(C(=O)N/N=C/c2ccccc2F)c1 returned aSyn UTR act -109.0*.
Screening O=C(N/N=C/C(Br)=C/c1ccccc1)C1CC1 returned aSyn UTR act -195.2*.
Screening COc1ccccc1Oc1nnnn1-c1ccc(C(N)=O)cc1 returned aSyn UTR act -71.0*.
Screening COc1cc(/C=N/NC(=O)c2ccncc2)ccc1OCC(=O)Nc1cccc([N+](=O)[O-])c1 returned aSyn UTR act -111.4*.
Cc1cc(C)c2sc(NC(=O)C3CC3)nc2c1 was read as aSyn UTR act -89.3*.
For COc1cc(/C=C/c2ccc(O)cc2)cc(OC)c1 the results were aSyn UTR act -156.1*.
`COc1ccc(N2CCc3c(C)nc4c(OC)cccc4c32)cc1` gave aSyn UTR act 89.1.
Screening Cc1ccc(SCC(=O)N2CCc3ccccc32)cc1 returned aSyn UTR act -171.4*.
For O=C(O)CN1C(=O)/C(=C\c2cccc(OCc3ccc(Cl)cc3Cl)c2)SC1=S the results were aSyn UTR act -105.5*.
Screening O=C(Nc1cc(Br)ccc1O)c1cc(-c2ccco2)on1 returned aSyn UTR act -133.5*.
`Cc1ccccc1NC(=O)CSc1nc2ccccc2o1` gave aSyn UTR act -157.9*.
Screening CC(C)c1ccc(/C=N/NC(=O)c2c(Cl)cnn2C)cc1 returned aSyn UTR act -141.7*.
`Cc1cc2c(C)nc(N/N=C/c3ccc(F)cc3)nc2o1` gave aSyn UTR act -72.4*.
Screening COC1=C(Nc2ccc(C)cc2)C(=O)c2ccccc2C1=O returned aSyn UTR act -156.3*.
`NS(=O)(=O)c1ccc(N/C=C\C(=O)c2cccc3ccccc23)cc1` gave aSyn UTR act -65.3*.
O=C(NC(=S)Nc1ccc(Br)cc1)C1CCC1 was read as aSyn UTR act -95.5*.
For Cc1cccc(N=c2oc3cc(O)ccc3cc2C(N)=O)c1 the results were aSyn UTR act -77.5*.
Cc1ccc(-c2nc3ccccc3s2)cc1NC(=S)NC(=O)c1cccc2ccccc12 was read as aSyn UTR act -97.3*.
`ClC1(Cl)CC1CSc1nnc(-c2ccncc2)o1` (stereo not drawn) gave aSyn UTR act -66.0*.
O=[N+]([O-])c1ccccc1S(=O)(=O)c1ccccc1[N+](=O)[O-] was read as aSyn UTR act -62.5*.
Screening CC(=O)c1ccc(NC(=O)CN(c2c(C)cccc2C)S(C)(=O)=O)cc1 returned aSyn UTR act -131.3*.
`CC(C)c1cc(C(C)C)c(S(=O)(=O)N2c3ccccc3[C@]3(Br)C[C@H]4C(=O)N[C@@H](Cc5ccccc5)C(=O)N4[C@H]23)c(C(C)C)c1` gave aSyn UTR act 65.0.
Screening CC(=O)Nc1ccc(NC(=O)c2ccco2)cc1 returned aSyn UTR act -71.1*.
`O=C(Nc1ccccc1)Nc1cccc(Cl)c1Cl` gave aSyn UTR act -237.2*.
Cc1ccc(C(=O)NNc2c3ccccc3nc3ccccc23)cc1 was read as aSyn UTR act -87.3*.
COc1ccc(NC(=O)c2c(Cl)nc3ccccn23)cc1 was read as aSyn UTR act -142.4*.
`O=C1CCC(C(=O)N2CCCCO2)CN1CCc1ccccc1` (stereo not drawn) gave aSyn UTR act -89.2*.
C/C(=N\NC(=O)c1cccc(N/N=C(\C)c2ccco2)c1)c1ccco1 was read as aSyn UTR act -81.2*.
`COc1ccc(C(CC(=O)c2ccccc2)S(=O)(=O)c2ccc(C)cc2)cc1` (stereo not drawn) gave aSyn UTR act -186.1*.
